Measured values published in PubChem BioAssay AID686978 (National Center for Advancing Translational Sciences (NCATS), 2013).
About 64,000 (15%) of roughly 420,000 compounds were called active. Another 27% or so got no clear call; they are omitted. Not all results are given here. Values without a mark were called inactive. The call rests on the fitted dose curve; in most records, active means well fitted inhibition curve with a large enough effect; inconclusive means small, poorly fitted or top-dose-only effect; inactive means flat fitted curve, though single readings scatter.

experiment: qHTS for Inhibitors of human tyrosyl-DNA phosphodiesterase 1 (TDP1): qHTS in cells in absence of CPT; conditions: DT40 Tdp1-/- hTDP1 cells, no CPT, ATP luminescence, 48 h; activity change, negative = growth inhibition: at 46.2 µM (top of the series); further: nearly all actives have a fitted effect of over 55% in size
Procedure, shortened: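 Seeded 400 DT40-hTDP1 cells/well (vehicle DMSO, no 20 nM CPT); pinned compounds; ≥48 hr at 37 °C; CellTiter-Glo luminescence as viability measure.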
On the % scale 0 is the no-effect control and ±100 the full control effect; potency means the concentration at half of the fitted maximal effect.

Row | SMILES | activity change, negative = growth inhibition | Potency
1 | CC(C)NC(=O)N1CCN(c2ccncc2S(=O)(=O)N2CCCCC2)CC1 | 12.7% | –
2 | CCOC(=O)C1CCCN(C(=O)CSc2nnc3nc(C)cc(C)n23)C1 (centres undefined) | – | 20.6 µM (active)
3 | N#Cc1ccc(-c2nc3c(Cl)cc(C(F)(F)F)cn3c2Cc2ccccc2C(F)(F)F)cc1 | -26.2% | –
4 | Cc1ccccc1NC(=O)CSc1nc2ccc(Nc3nc(N4CCOCC4)nc(N4CCOCC4)n3)cc2s1 | – | 14.6 µM (active)
5 | Cc1c(S(=O)(=O)NC(C)c2ccccc2)c(=O)n(C)c(=O)n1C (centres undefined) | -1.62% | –
6 | COc1ccc(C(=O)CSc2n[nH]c(N)n2)cc1 | -16% | –
7 | O=C(NCCN1CCOCC1)c1cnn(-c2nccc(-c3cccs3)n2)c1C1CC1 | -8% | –
8 | CCN1C(=NCCc2cccnc2)N[C@@H](c2ccccc2)[C@H](C(=O)OC)[C@H]1C | -24.1% | –
9 | CCOC(=O)C1CCN(c2c(Nc3cc(C)cc(C)c3)c(=O)c2=O)CC1 | – | 16.4 µM (active)
10 | COc1cc(CCC(=O)N2CCN(c3ccccc3Cl)CC2)cc(OC)c1OC | – | 11.6 µM (active)
11 | CC(C)C[C@H](NC(=O)C1CC(=O)N(c2ccc3c(c2)OCCO3)C1)C(=O)NC1CCCC1 (some centres undefined) | 7.04% | –
12 | COc1ccccc1C(=O)NC(CCSC)C(=O)NNC(=O)c1ccccc1C (centres undefined) | -3.37% | –
13 | O=C(CCc1nc(CN2CCN(S(=O)(=O)c3ccc(Cl)cc3)CC2)no1)N1CCCCC1 | -21.3% | –
14 | CC(C)(C)NC(=O)CN(C(=O)c1csnn1)c1ccccc1-c1ccccc1 | -24.9% | –
15 | O=C(c1cccc(S(=O)(=O)Nc2ccccc2Cl)c1)N1CCN(C(=O)c2ccco2)CC1 | 1.12% | –
16 | OC(CBr)CN1CCCCC1 (centres undefined) | -22.3% | –
17 | CC(C)(C)OC(=O)N1CCC(C(=O)Nc2cccc(C(=O)NCCc3ccccc3)c2)CC1 | – | 14.6 µM (active)
18 | CCC(C)Sc1nc2c(c(=O)[nH]c(=O)n2C)n1CC(O)COc1cccc2ccccc12 (centres undefined) | – | 29.1 µM (active)
19 | CCCCN(CC)C(=S)Nc1ccc2nc3n(c(=O)c2c1)CCCCC3 | -23.6% | –
20 | CC(NS(=O)(=O)c1ccc(OCC(=O)N2CCCC2)cc1)c1ccccc1 (centres undefined) | -0.332% | –
21 | Cc1ccc(NC(=O)CCNC(=O)c2ccc([N+](=O)[O-])cc2)cc1S(=O)(=O)N1CCOCC1 | -13.7% | –
22 | Cc1c(C(=O)NNC(=O)c2ccncc2)oc2ccccc12 | -22.1% | –
23 | C=CCn1c(C)cc(C(=O)CN2C(=O)c3ccccc3C2=O)c1C | -25.9% | –
24 | COc1cccc(CNC(=O)C2CCCN(S(=O)(=O)N3CC(C)CC(C)C3)C2)c1 (centres undefined) | -6.42% | –
25 | Cc1cccc(N(C(=O)c2ccc(CN3CCOCC3)o2)C(C(=O)NC2CCCCC2)c2ccc(F)cc2)c1 (centres undefined) | -16.1% | –
26 | CCNC(=S)N(CCN(CC)CC)Cc1cc2cc3c(cc2[nH]c1=O)OCCO3 | -29.6% | –

Row | SMILES | activity change, negative = growth inhibition | Potency
27 | CCOC(=O)CNC(=O)CSc1nnnn1-c1cc(C)ccc1C | -6.94% | –
28 | O=C(CC1SCCNC1=O)Nc1ccc(Cl)cc1 (centres undefined) | -10.1% | –
29 | CCOc1ccc(Br)cc1S(=O)(=O)Nc1cccc(S(=O)(=O)N(CC)CC)c1 | 2.37% | –
30 | Cc1ccccc1CSc1nnc(-c2ccccn2)n1N | -17.6% | –
31 | CCc1ccccc1NC(=O)/C(=C/c1ccccc1)c1ccccc1 | – | 23.1 µM (active)
32 | O=c1c(/C=N/O)coc2ccc(Cl)cc12 | -19% | –
33 | O=C(c1ccc(N2CCOCC2)c([N+](=O)[O-])c1)N1CCN(S(=O)(=O)c2cccs2)CC1 | – | 16.4 µM (active)
34 | CC1CCN(CC(=O)Nc2nccs2)CC1 | -8.17% | –
35 | O=[N+]([O-])c1ccc(S(=O)(=O)Nc2cccc(-c3ccc(N4CCCC4)nn3)c2)cc1 | -15.2% | –
36 | COc1ccc(N2CCN(c3cc(C)nc4nncn34)CC2)cc1 | – | 16.4 µM (active)
37 | CCOC(=O)Nc1ccc2c(c1)N(C(=O)CCN1CCN(CCO)CC1)c1ccccc1CC2 | -1.78% | –
38 | C=C1C2C[C@H](O)C(C)(C)[C@@]2(O)[C@H](O)C[C@]23C[C@@](C)(O)[C@H](CC[C@H]12)[C@H]3O (some centres undefined) | 12.3% | –
39 | O=C(c1ccc(CSc2ccccc2)cc1)N1CCCCCC1 | -26.1% | –
40 | O=C(NCC(=O)N1CCC2(CC1)NCCc1[nH]cnc12)c1ccc(Br)cc1 | 15.7% | –
41 | C=C1c2cccc(OC)c2O[C@H](C(=O)OCC)[C@@H]1CCCCCC | -24.5% | –
42 | CCCOc1ccc(F)cc1-c1cc(C(=O)Nc2ccc(F)c(Cl)c2)[nH]n1 | – | 16.4 µM (active)
43 | COc1ccccc1-c1cc2nc(C)c(CCC(=O)O)c(C)n2n1 | -10.6% | –
44 | C[C@H](CO)N1C[C@H](C)[C@@H](CN(C)S(=O)(=O)c2ccc(F)cc2)OCc2cnnn2CCCC1=O | -20.3% | –
45 | C=CCOc1cccc(CNn2cn[nH]c2=S)c1 | -18.6% | –
46 | Cc1cc(SCc2c(F)cccc2Cl)nc(=O)[nH]1 | -21.7% | –
47 | Cc1ccccc1NC(=O)c1cc(S(=O)(=O)N2CCOCC2)cs1 | -11.8% | –
48 | O=C1CSC2=NCN(c3ccccc3)CN12 | -3.67% | –
49 | Nc1c(-c2ccc(F)cc2)cnc2ncnn12 | -20.8% | –
50 | COc1ccccc1NC(=O)C1=C(C)NC2=C(C(=O)CCC2)C1c1ccc(C)o1 (centres undefined) | -2.13% | –
51 | Cc1ccc(-c2cn3cc(C)ccc3n2)cc1 | -25.3% | –
52 | COc1cccc(OC)c1C(=O)N1CCN(Cc2cccnc2)CC1 | -17.6% | –

Row | SMILES | activity change, negative = growth inhibition | Potency
53 | CCOC(=O)c1c(NC(=O)c2ccc(Br)o2)sc2c1CCCC2 | -27.4% | –
54 | Cc1ccc(Sc2cc(C(=O)c3ccccc3C(=O)O)ccc2[N+](=O)[O-])cc1 | 23.2% | –
55 | CC(=O)c1cc(C#N)c(N2CC(C)OC(C)C2)nc1C (centres undefined) | 15.6% | –
56 | CCC(C(=O)NCCC(C)C)N(Cc1ccccc1Cl)C(=O)c1snc(C(N)=O)c1N (centres undefined) | -14.3% | –
57 | CCCSc1ncc(Cl)c(C(=O)Nc2c(C(=O)Nc3ccccc3)oc3ccccc23)n1 | -8.39% | –
58 | Cc1ccc(CN2CCN(Cc3cn(C)nc3-c3ccccc3)CC2CCO)o1 (centres undefined) | -4.56% | –
59 | O=C(CSc1ccc(-c2ccc(F)cc2)nn1)Nc1ccc2c(c1)OCCO2 | -27.9% | –
60 | CCCc1[nH]nc2c1C(c1ccc(Br)s1)C(C#N)=C(N)O2 (centres undefined) | – | 7.31 µM (active)
61 | COc1ccc(C(=O)NNC(=S)NC(=O)c2ccccc2[N+](=O)[O-])cc1 | – | 23.1 µM (active)
62 | CCN(Cc1ccccc1)Cc1c(O)ccc2c(=O)c(-c3ccc(Cl)cc3Cl)coc12 | 6.31% | –
63 | CCCc1[nH]nc2c1C(C1CC=CCC1)C(C#N)=C(N)O2 (centres undefined) | – | 13 µM (active)
64 | Cc1nn(-c2ccccc2)c(Cl)c1/C=N/NC(=O)c1nn(C)cc1[N+](=O)[O-] | -28.7% | –
65 | COc1ccc(CCNC(=O)c2ccc3c(c2)sc2nc(-c4ccc(C)cc4)cn23)cc1OC | – | 5.17 µM (active)
66 | Cc1[nH]n(C)c(=O)c1C(=O)c1c(-c2c(Cl)cccc2Cl)noc1C | -8.02% | –
67 | CCOc1ccc(OCC)c(NC(=O)CCS(=O)(=O)c2ccc(C)cc2)c1 | -22.3% | –
68 | O=C(c1cccs1)N(C(=O)c1cccs1)c1ccccn1 | -1.91% | –
69 | COc1ccc(-c2c(NC(=O)c3ccco3)oc3ccc(Cl)cc3c2=O)cc1 | -0.195% | –
70 | Cc1ccc2nc(C)cc(N/N=C/c3ccc(F)cc3)c2c1 | -17.5% | –
71 | O=C(NC1(C(F)(F)F)NC(=O)N(C2CCCCC2)C1=O)c1ccco1 (centres undefined) | -3.09% | –
72 | OCCN1CCN(c2ncnc3c2ncn3[C@H]2CN(Cc3ccco3)C[C@@H](CO)O2)CC1 | -10.1% | –
73 | C/C(=C/c1ccccc1)C(=O)N1CCN(c2ccccc2)CC1 | 10.8% | –
74 | COc1cc(C(=O)N2CCN(C3CCC(C)CC3)CC2)cc(OC)c1OC (centres undefined) | 5.51% | –
75 | CCOC(=O)c1c(C)oc2nc(C)nc(N(CC(C)C)CC(C)C)c12 | – | 16.4 µM (active)
76 | Cc1ccc2[nH]c3c(=O)n(Cc4ccccn4)cnc3c2c1 | -6.59% | –
77 | Cc1cc([N+](=O)[O-])nn1CC(=O)Nc1ccc(Cc2ccncc2)cc1 | -26.3% | –
78 | CCOC(=O)c1sc(NC(=O)C(CC)Sc2nccn2C)nc1C (centres undefined) | -23.3% | –

Row | SMILES | activity change, negative = growth inhibition | Potency
79 | COc1ccc(CNS(=O)(=O)c2ccc(NC(=O)N3CCCCC3)cc2)cc1 | – | 20.6 µM (active)
80 | C=CCNC(=O)CC12CC3CC(C1)CC(CC(=O)NCC=C)(C3)C2 | -16.4% | –
81 | Brc1ccc2ncnc(NCc3cccnc3)c2c1 | – | 20.6 µM (active)
82 | COCc1cc(=O)[nH]c2cc(NC(=O)C(F)(F)F)c(C)cc12 | – | inactive
83 | COCCn1cnc2c1c(=O)n(Cc1ccc(Br)cc1)c(=O)n2Cc1ccccc1 | -5.41% | –
84 | CCCCN(C(=O)c1cccc(N2C(=O)c3ccccc3C2=O)c1)c1c(N)n(CCCC)c(=O)[nH]c1=O | 17.5% | –
85 | O=C(CN1CCCCC1)Nc1ccccc1Cl | 5.93% | –
86 | Cc1cc(C(=O)COC(=O)CCCN2C(=O)c3ccccc3C2=O)c(C)n1C | -6.94% | –
87 | COc1c(C)cc(C(=O)C2CCCN(S(=O)(=O)c3c(C)noc3C)C2)cc1C (centres undefined) | – | 16.4 µM (active)
88 | N#Cc1ccc(COC(=O)Cn2nnc(-c3ccccc3)n2)cc1 | -19% | –
89 | O=C(CSC(=S)N1CCOCC1)c1cc(Br)cc(Br)c1O | -13.5% | –
90 | COc1ccc(C)cc1NC(=O)Nc1ccccc1SC | -14% | –
91 | Cc1ccc2[nH]cc(CCNC(=O)c3ccc([N+](=O)[O-])cc3)c2c1 | -27.6% | –
92 | C[N+](C)(C)CCNC(=O)c1c[nH]c2ccccc12 | -19.4% | –
93 | CC1(C(=O)NS(=O)(=O)c2cccc(F)c2)CCN1C(=O)Cc1cc(F)ccc1F (centres undefined) | 8.26% | –
94 | CC(NC(=O)c1ccc(Cl)cc1)C(=O)N1CCCCC1 (centres undefined) | -9.8% | –
95 | CC(=O)c1c(C)[nH]c(C(=O)CN2C(=O)NC(C)(C)C2=O)c1C | -15.2% | –
96 | C=O | 1.38% | –
97 | O=C(O)c1ccc(/C=N/Nc2nc(N3CCCCC3)nc(N3CCCCC3)n2)cc1 | -9.34% | –
98 | COc1cccc(C2Nc3cccc4cccc(c34)N2)c1 | -16.5% | –
99 | Cc1ccc2nc(/C(C#N)=C\c3ccc(OC(=O)c4cccs4)cc3)[nH]c2c1 | – | 6.51 µM (active)
100 | O=C(NCc1ccc(F)cc1)C(c1ccccc1)N(C(=O)c1csnn1)C1CC1 (centres undefined) | -5.76% | –
101 | Cc1ccccc1NC(=O)Nc1ccccc1N1CCCCC1 | – | 23.1 µM (active)
102 | Cc1ccc(C(C(=O)NC2CCCC2)N(Cc2ccco2)C(=O)CCC(=O)Nc2ccccn2)cc1 (centres undefined) | – | 16.4 µM (active)
103 | O=C(NC(=S)Nc1ccc(NC(=O)c2cccs2)cc1)c1ccc([N+](=O)[O-])cc1 | 2.62% | –
104 | Nc1ccc2c(c1)C(O)c1ccc(Cl)cc1-2 (centres undefined) | -1.47% | –
